Laboratory results published in the supplement of paper PMC6089552.
Several values for one entry are separate records, joined by “and”; a condition that tells them apart may be missing. Identical values can stand only once. In all, about 3,200 compounds went through this assay and about 300 (9.4%) showed activity. The full list was thinned out, with actives kept by preference.

Tested on: A673/TR/shEF
Assay: cell viability (LOESS-normalised, relative to median of negative controls) (log2 ratio); higher = more viable cells (less compound effect), active = hit call of the paper (over 3 MAD below the median)
Conditions: treatment time: 72 h
Outline: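 A673/TR/shEF Ewing sarcoma cells were plated at 1,500 per well in 384-well plates and cultured with or without doxycycline, added 24 h before compounds, to induce EWS-FLI1 shRNA knockdown. Library compounds at two or more concentrations, alongside DMSO controls, were applied for three days. Cell viability was measured by CellTiter-Glo luminescence on an Envision reader. Readings were LOESS-corrected per plate, divided by the median of negative controls and log2-transformed, and hits were wells lying at least three median absolute deviations from the median of all screened wells.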

[1] = 0.25 µM, library screen: screen1, EWS-FLI1 expression: high (no doxycycline)
[2] = 0.25 µM, library screen: screen1, EWS-FLI1 expression: low (doxycycline-induced shRNA knockdown)
[3] = 2.5 µM, library screen: screen1, EWS-FLI1 expression: high (no doxycycline)
[4] = 2.5 µM, library screen: screen1, EWS-FLI1 expression: low (doxycycline-induced shRNA knockdown)
[5] = 0.025 µM, library screen: screen1, EWS-FLI1 expression: high (no doxycycline)
[6] = 0.025 µM, library screen: screen1, EWS-FLI1 expression: low (doxycycline-induced shRNA knockdown)
[7] = 25 µM, library screen: screen1, EWS-FLI1 expression: high (no doxycycline)
[8] = 25 µM, library screen: screen1, EWS-FLI1 expression: low (doxycycline-induced shRNA knockdown)
[9] = 0.25 µM, library screen: screen2, EWS-FLI1 expression: high (no doxycycline)
[10] = 0.25 µM, library screen: screen2, EWS-FLI1 expression: low (doxycycline-induced shRNA knockdown)
[11] = 2.5 µM, library screen: screen2, EWS-FLI1 expression: high (no doxycycline)
[12] = 2.5 µM, library screen: screen2, EWS-FLI1 expression: low (doxycycline-induced shRNA knockdown)
[13] = 0.025 µM, library screen: screen2, EWS-FLI1 expression: high (no doxycycline)
[14] = 0.025 µM, library screen: screen2, EWS-FLI1 expression: low (doxycycline-induced shRNA knockdown)
[15] = 25 µM, library screen: screen2, EWS-FLI1 expression: high (no doxycycline)
[16] = 25 µM, library screen: screen2, EWS-FLI1 expression: low (doxycycline-induced shRNA knockdown)
[17] = 0.103 µM, library screen: screen3, EWS-FLI1 expression: high (no doxycycline)
[18] = 0.103 µM, library screen: screen3, EWS-FLI1 expression: low (doxycycline-induced shRNA knockdown)
[19] = 0.308 µM, library screen: screen3, EWS-FLI1 expression: high (no doxycycline)
[20] = 0.308 µM, library screen: screen3, EWS-FLI1 expression: low (doxycycline-induced shRNA knockdown)
[21] = 0.926 µM, library screen: screen3, EWS-FLI1 expression: high (no doxycycline)
[22] = 0.926 µM, library screen: screen3, EWS-FLI1 expression: low (doxycycline-induced shRNA knockdown)
[23] = 2.8 µM, library screen: screen3, EWS-FLI1 expression: high (no doxycycline)
[24] = 2.8 µM, library screen: screen3, EWS-FLI1 expression: low (doxycycline-induced shRNA knockdown)
[25] = 8.3 µM, library screen: screen3, EWS-FLI1 expression: high (no doxycycline)
[26] = 8.3 µM, library screen: screen3, EWS-FLI1 expression: low (doxycycline-induced shRNA knockdown)
[27] = 25 µM, library screen: screen3, EWS-FLI1 expression: high (no doxycycline)
[28] = 25 µM, library screen: screen3, EWS-FLI1 expression: low (doxycycline-induced shRNA knockdown)

Measured: cell viability (log2)

COS(C)(=O)=O
inactive: [1] 0.0621 | [2] 0.0487 | [3] 0.0611 | [4] -0.0183

O=P(O)(O)Cc1ccccc1
active: [3] -0.281 | [4] -0.453 | [7] -0.356 | [8] -1.06
inactive: [5] 0.115 | [6] -0.0367 | [1] 0.209 | [2] -0.089

CC12CCC3C(CC=C4CC(OS(=O)(=O)O)CCC43C)C1CCC2=O (configuration not stated)
inactive: [9] 0.0737 | [10] -0.00205 | [11] 0.0312 | [12] 0.0129

CC[C@@]1(O)C[C@H](OC2C[C@@H](N(C)C)C(O)C(C)O2)c2c(cc3c(c2O)C(=O)c2c(O)ccc(O)c2C3=O)[C@H]1C(=O)OC (some centres not stated)
active: [3] -0.221
inactive: [1] 0.0817 | [2] 0.158 | [4] 0.00788

CCC1(O)CC(OC2CC(N(C)C)C(O)C(C)O2)c2c(cc3c(c2O)C(=O)c2c(O)cccc2C3=O)C1C(=O)OC (configuration not stated)
active: [11] -0.409 | [12] -0.0756 | [15] -4.23 | [16] -3.71
inactive: [13] -0.0129 | [14] 0.0193 | [9] 0.135 | [10] -0.0369

CC[C@@]1(O)C[C@H](O[C@H]2C[C@H](N(C)C)[C@H](O)[C@H](C)O2)c2c(cc3c(c2O)C(=O)c2c(O)cccc2C3=O)[C@H]1C(=O)OC
inactive: [1] 0.0584 and -0.0862 | [2] -0.00295 and 0.0558
active: [3] -1.99 and -0.594 | [4] -0.405 and -0.193

Cc1o[nH]c(=O)c1CC(N)C(=O)O (configuration not stated)
inactive: [9] 0.115 | [10] 0.0119 | [11] 0.0854 | [12] 0.0272

COc1ccc2c3c1O[C@H]1C(=O)CC[C@@]4(O)C(C2)N(CC2CC2)CCC314 (some centres not stated)
inactive: [9] 0.143 | [10] 0.0949 | [11] -0.028 | [12] 0.00345

C[C@]12CCC3C(CC[C@H]4C[C@@H](Cl)CC[C@]34C)C1CCC2=O (some centres not stated)
inactive: [1] 0.0861 | [2] 0.0822 | [3] 0.109 | [4] 0.0908

CC1CC(Cl)CCC1C(=O)OC(C)(C)C (configuration not stated)
inactive: [1] -0.0203 | [2] 0.0889 | [3] 0.151 | [4] 0.103

Cn1c(=O)c2c(ncn2CCCl)n(C)c1=O
inactive: [1] 0.086 | [2] -0.0151 | [3] -0.000593 | [4] 0.00538

CC(=O)O[C@H]1C[C@@H](OC(C)=O)C(C)(C)C2C[C@@H](OC(C)=O)[C@]3(C)C(CC[C@@]4(C)[C@H](c5ccoc5)C[C@H]5O[C@]543)[C@]21C (some centres not stated)
inactive: [1] 0.134 | [2] 0.0408 | [3] 0.129 | [4] 0.147

C[C@@H]1O[C@H](C[N+](C)(C)C)C[C@H]1O
inactive: [9] 0.143 | [10] 0.0741 | [11] 0.116 | [12] -0.0161

CCCN(CCC)C1CCc2cccc(O)c2C1 (configuration not stated)
inactive: [9] 0.114 | [10] 0.0781 | [11] 0.143 | [12] 0.0595

CC(C)[C@]12O[C@H]1[C@@H]1O[C@@]13[C@@]1(C)CCC4=C(COC4=O)[C@@H]1C[C@@H]1O[C@@]13C2=O
active: [1] -2.66 | [2] -3.01 | [3] -3.24 | [4] -2.91

CC(C)c1ccc2c(c1O)CCC1C3=C(CCC21C)C(=O)OC3 (configuration not stated)
inactive: [1] 0.0257 | [2] 0.104 | [3] 0.151 | [4] 0.343

O=C1C(Cl)=C(Cl)C(=O)C(Cl)=C1Cl
inactive: [1] 0.0885 | [2] 0.0373 | [3] 0.114 | [4] 0.156

ClC1C(Cl)C(Cl)C(Cl)C(Cl)C1Cl (configuration not stated)
inactive: [1] 0.118 | [2] 0.0584 | [3] 0.159 | [4] -0.0362

C[N+]1(C)C2CC(OC(=O)[C@H](CO)c3ccccc3)CC1C1OC12 (some centres not stated)
inactive: [9] 0.208 | [10] 0.126 | [11] 0.131 | [12] 0.157

CCNC(=O)[C@H]1O[C@@H](n2cnc3c(N)ncnc32)[C@H](O)[C@@H]1O
inactive: [9] 0.186 | [10] 0.0998 | [11] 0.0806 | [12] 0.122

COc1cccc2c1cc([N+](=O)[O-])c1c(C(=O)O)cc3c(c12)OCO3
active: [3] -0.209
inactive: [1] 0.0105 | [2] 0.00257 | [4] -0.0027

COc1c2c(cc3c1OCO3)CCN(C)C2
inactive: [1] 0.00337 | [2] -0.0221 | [3] 0.133 | [4] 0.0446

CC(N)Cc1c[nH]c2ccccc12 (configuration not stated)
inactive: [9] 0.229 | [10] 0.175 | [11] 0.0609 | [12] 0.105

CCn1cnc2c(Nc3cccc(Cl)c3)nc(N[C@@H]3CCCC[C@@H]3N)nc21
inactive: [9] 0.222 | [10] 0.14 | [12] -0.0222
active: [11] -0.199

C[C@H]1C[C@@H](O)[C@]2(O)[C@@]13CC(=O)OC[C@@]2(C)[C@](C)(O)C(=O)C3
inactive: [1] 0.0914 | [2] -0.0111 | [3] 0.0806 | [4] 0.024

CN[C@@H]1C[C@H]2O[C@@](C)([C@@H]1OC)n1c3ccccc3c3c4c(c5c6ccccc6n2c5c31)C(=O)NC4
active: [5] -2.08 | [6] -1.86 | [1] -3.68 | [2] -3.78 | [3] -4.25 | [4] -4.31 | [7] -4.11 | [8] -4.31

CC(=O)O[C@H]1C[C@@H](OC(C)=O)C(C)(C)C2C[C@@H](OC(C)=O)[C@]3(C)C(CC[C@@]4(C)[C@H](c5ccoc5)C(=O)[C@H]5O[C@]543)[C@]21C (some centres not stated)
inactive: [1] 0.0663 | [2] 0.135 | [3] 0.0399 | [4] 0.171

c1ccc2c(c1)cc1ccc3cccc4ccc2c1c34
inactive: [1] 0.0949 | [2] 0.14 | [3] 0.11 | [4] 0.179

Cc1c(N)nc(C(CC(N)=O)NCC(N)C(N)=O)nc1C(=O)NC(C(=O)NC(C)C(O)C(C)C(=O)NC(C(=O)NCCc1nc(-c2nc(C(=O)NCCC[S+](C)C)cs2)cs1)C(C)O)C(O[C@@H]1O[C@@H](CO)[C@@H](O)[C@H](O)[C@@H]1O[C@H]1O[C@H](CO)[C@@H](O)[C@H](OC(N)=O)[C@@H]1O)c1cnc[nH]1 (some centres not stated)
inactive: [17] 0.0914 | [18] 0.135 | [19] 0.115 | [20] 0.0961 | [21] 0.0288 | [22] 0.0331 | [23] 0.152 | [24] 0.1 | [25] 0.12 | [26] 0.0649 | [27] 0.18 | [28] 0.0742

O=C(CCCN1CCC2(CC1)C(=O)N(CCc1ccc(N=C=S)cc1)CN2c1ccccc1)c1ccc(F)cc1
inactive: [9] 0.156 | [10] 0.15 | [11] 0.122 | [12] 0.0672

C[C@@]12C(=O)OC(=O)[C@]1(C)[C@H]1CC[C@@H]2O1
inactive: [5] 0.0446 | [6] 0.00348 | [1] 0.0474 | [2] -0.0807 | [9] 0.254 | [10] 0.0884 | [3] 0.0534 | [4] 0.0478 | [11] 0.0871 | [12] 0.00613 | [7] 0.0285 | [8] -0.0214

CC1(C(=O)O)C2CCC(O2)C1(C)C(=O)O (configuration not stated)
inactive: [5] 0.144 | [6] -0.0798 | [1] 0.0748 | [2] -0.099 | [9] 0.137 | [10] 0.0724 | [3] -0.00382 | [4] -0.0912 | [11] 0.0145 | [12] 0.0152
active: [7] -0.932 | [8] -0.597

N[C@@]1(C(=O)O)CC[C@@H](C(=O)O)C1
inactive: [9] 0.102 | [10] 0.109 | [11] 0.101 | [12] 0.133

S=C(NC1CCCCC1)N1CCC(c2cnc[nH]2)CC1
inactive: [9] 0.127 | [10] 0.0827 | [11] 0.121 | [12] 0.058

CCC(C)c1cnc(CC(C)C)c(=O)n1O (configuration not stated)
inactive: [1] 0.088 | [2] 0.0724 | [3] 0.0675 | [4] 0.0404

CCOC(=O)c1cncn1C(C)c1ccccc1 (configuration not stated)
inactive: [17] 0.148 | [18] 0.103 | [19] 0.128 | [20] 0.0765 | [21] 0.0647 | [22] 0.0966 | [23] 0.203 | [24] 0.0919 | [25] 0.131 | [26] 0.046 | [27] 0.154 | [28] 0.157

N#C/C(=C\c1cccc(O)c1)C(=O)O
inactive: [1] 0.0765 | [2] 0.115 | [3] 0.0856 | [4] 0.0942

CC[C@H]1CN2CCc3cc(OC)c(OC)cc3[C@@H]2C[C@@H]1C[C@H]1NCCc2cc(OC)c(OC)cc21
active: [9] -0.895 | [10] -0.442 | [3] -1.08 | [4] -0.152 | [11] -2.19 | [12] -1.21 | [15] -2.91 | [16] -1.84
inactive: [13] 0.187 | [14] 0.0478 | [1] 0.11 | [2] 0.116

COc1cc2c(cc1OC)C(C)NCC2 (configuration not stated)
inactive: [1] 0.121 | [2] 0.123 | [3] 0.193 | [4] 0.143

COc1cc2c(cc1O)CCNC2C (configuration not stated)
inactive: [1] -0.0405 | [2] -0.0233 | [3] 0.0226 | [4] 0.0664
